Test results from publication PMC7862700, “An all-to-all approach to the identification of sequence-specific readers for epigenetic DNA modifications on cytosine”.

Legend:
Experiment in all cases: DAPPL (digital affinity profiling via proximity ligation, sequencing); 10 mM Tris-HCl pH 7.5, 50 mM NaCl, 1 mM DTT, 4% glycerol, room temperature, 30 min; GST-TFs on glutathione beads, 16-mer random dsDNA library, 0.1% formaldehyde crosslink after washing; high values mean tight binding
[1] = target: T1, FLI1 (Homo sapiens, UniProt Q01543 1-452); details: protein: recombinant; tags: N-terminal GST; dsDNA, one strand shown
T1 sequence: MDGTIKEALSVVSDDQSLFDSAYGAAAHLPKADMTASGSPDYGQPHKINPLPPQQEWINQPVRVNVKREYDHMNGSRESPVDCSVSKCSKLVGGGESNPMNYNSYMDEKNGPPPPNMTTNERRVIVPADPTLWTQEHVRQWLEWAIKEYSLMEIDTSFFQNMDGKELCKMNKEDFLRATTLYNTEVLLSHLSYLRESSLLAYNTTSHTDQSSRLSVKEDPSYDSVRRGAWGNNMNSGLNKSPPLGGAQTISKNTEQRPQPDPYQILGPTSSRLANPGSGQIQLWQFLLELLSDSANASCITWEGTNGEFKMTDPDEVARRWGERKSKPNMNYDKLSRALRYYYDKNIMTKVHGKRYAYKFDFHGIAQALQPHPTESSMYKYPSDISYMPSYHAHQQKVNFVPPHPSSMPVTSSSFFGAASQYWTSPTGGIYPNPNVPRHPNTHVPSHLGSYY
In short: (§1)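 Human transcription factors fused to GST were expressed in yeast, captured on glutathione beads, given DNA barcodes and pooled with a GST-only negative control. Pools were incubated with 200 nmole of a 16-mer random double-stranded DNA library in Tris/NaCl/DTT/glycerol buffer at room temperature for 30 min. They were then washed, crosslinked with 0.1% formaldehyde, proximity-ligated (BsaI/T4 ligase, 1 h, 37 °C), PCR-amplified and sequenced on an Illumina NextSeq500. Binding signal is each 6-mer's read frequency for a factor divided by its frequency for the GST control.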

[2] = target: T2, ELK1 (Homo sapiens, UniProt P19419 1-428); details: protein: recombinant; tags: N-terminal GST; dsDNA, one strand shown
T2 sequence: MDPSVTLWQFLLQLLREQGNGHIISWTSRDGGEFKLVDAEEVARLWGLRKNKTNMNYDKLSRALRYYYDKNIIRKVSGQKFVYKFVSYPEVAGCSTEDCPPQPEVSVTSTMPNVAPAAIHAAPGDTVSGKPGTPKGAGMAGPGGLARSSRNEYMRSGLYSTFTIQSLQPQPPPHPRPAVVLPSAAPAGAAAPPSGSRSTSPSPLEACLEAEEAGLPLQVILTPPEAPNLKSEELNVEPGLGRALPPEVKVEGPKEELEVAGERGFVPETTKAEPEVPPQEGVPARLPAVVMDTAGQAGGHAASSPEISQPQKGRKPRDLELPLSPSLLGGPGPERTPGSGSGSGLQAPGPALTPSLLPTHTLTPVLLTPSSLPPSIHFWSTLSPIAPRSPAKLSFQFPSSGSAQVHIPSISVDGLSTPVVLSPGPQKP
In short: as §1

[3] = target: T3, GABPA (Homo sapiens, UniProt Q06546 1-454); details: protein: recombinant; tags: N-terminal GST; dsDNA, one strand shown
T3 sequence: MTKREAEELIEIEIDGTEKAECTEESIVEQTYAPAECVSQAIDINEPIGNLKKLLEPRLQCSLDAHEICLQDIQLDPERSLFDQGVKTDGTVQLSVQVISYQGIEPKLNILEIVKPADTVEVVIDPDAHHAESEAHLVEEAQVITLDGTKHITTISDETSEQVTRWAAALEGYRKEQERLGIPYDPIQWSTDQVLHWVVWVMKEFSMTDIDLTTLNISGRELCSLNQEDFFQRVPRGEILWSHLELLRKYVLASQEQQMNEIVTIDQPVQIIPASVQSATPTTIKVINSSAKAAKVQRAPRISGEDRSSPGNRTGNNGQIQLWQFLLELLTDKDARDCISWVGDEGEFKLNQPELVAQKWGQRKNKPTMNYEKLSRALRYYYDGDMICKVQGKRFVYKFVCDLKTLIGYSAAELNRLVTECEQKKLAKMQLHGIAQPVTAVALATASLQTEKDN
In short: as §1

[4] = target: T4, ERG (Homo sapiens, UniProt P11308 1-479); details: protein: recombinant; tags: N-terminal GST; dsDNA, one strand shown
T4 sequence: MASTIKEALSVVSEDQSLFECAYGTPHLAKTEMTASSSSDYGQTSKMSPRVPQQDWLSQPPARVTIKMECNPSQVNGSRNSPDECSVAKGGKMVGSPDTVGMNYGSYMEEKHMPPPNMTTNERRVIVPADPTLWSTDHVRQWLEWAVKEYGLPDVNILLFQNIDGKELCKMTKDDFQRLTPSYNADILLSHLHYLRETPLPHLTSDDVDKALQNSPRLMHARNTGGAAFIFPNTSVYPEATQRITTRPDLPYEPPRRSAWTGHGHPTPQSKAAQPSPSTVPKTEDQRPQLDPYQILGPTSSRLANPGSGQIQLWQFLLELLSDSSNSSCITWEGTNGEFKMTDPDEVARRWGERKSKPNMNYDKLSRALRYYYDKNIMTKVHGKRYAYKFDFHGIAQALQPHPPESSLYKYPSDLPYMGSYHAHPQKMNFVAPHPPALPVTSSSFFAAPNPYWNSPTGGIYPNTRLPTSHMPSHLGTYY
In short: as §1

[5] = target: ELF1 (Homo sapiens, UniProt P32519 1-619); details: protein: recombinant; tags: N-terminal GST; dsDNA, one strand shown
In short: as §1

[6] = target: T5, EHF (Homo sapiens, UniProt Q9NZC4 1-300); details: protein: recombinant; tags: N-terminal GST; dsDNA, one strand shown
T5 sequence: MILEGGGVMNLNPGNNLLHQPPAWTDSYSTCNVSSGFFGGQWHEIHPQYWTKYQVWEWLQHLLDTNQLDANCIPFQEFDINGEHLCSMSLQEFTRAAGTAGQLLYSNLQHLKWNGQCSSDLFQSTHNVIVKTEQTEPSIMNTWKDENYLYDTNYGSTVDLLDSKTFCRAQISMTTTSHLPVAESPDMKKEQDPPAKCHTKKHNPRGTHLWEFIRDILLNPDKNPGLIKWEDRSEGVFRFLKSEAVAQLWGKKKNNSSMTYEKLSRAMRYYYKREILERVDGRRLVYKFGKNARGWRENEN
In short: as §1

[7] = target: SPI1 (Homo sapiens, UniProt P17947 1-270); details: protein: recombinant; tags: N-terminal GST; dsDNA, one strand shown
In short: as §1

[8] = target: SPIB (Homo sapiens, UniProt Q01892 1-262); details: protein: recombinant; tags: N-terminal GST; dsDNA, one strand shown
In short: as §1

[9] = target: T6, ELK3 (Homo sapiens, UniProt P41970 1-407); details: protein: recombinant; tags: N-terminal GST; dsDNA, one strand shown
T6 sequence: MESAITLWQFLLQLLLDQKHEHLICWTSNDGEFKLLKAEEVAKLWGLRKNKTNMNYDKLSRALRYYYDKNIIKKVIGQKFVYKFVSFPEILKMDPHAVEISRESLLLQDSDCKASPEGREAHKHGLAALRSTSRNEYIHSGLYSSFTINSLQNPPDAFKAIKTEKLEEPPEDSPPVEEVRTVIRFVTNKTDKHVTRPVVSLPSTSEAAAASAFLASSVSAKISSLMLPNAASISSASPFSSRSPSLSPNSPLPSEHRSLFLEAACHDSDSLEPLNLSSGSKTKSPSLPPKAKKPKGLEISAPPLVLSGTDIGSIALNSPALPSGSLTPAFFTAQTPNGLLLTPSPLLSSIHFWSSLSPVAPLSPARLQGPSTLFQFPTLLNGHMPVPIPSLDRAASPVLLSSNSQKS
In short: as §1

[10] = target: T7, FEV (Homo sapiens, UniProt Q99581 1-238); details: protein: recombinant; tags: N-terminal GST; dsDNA, one strand shown
T7 sequence: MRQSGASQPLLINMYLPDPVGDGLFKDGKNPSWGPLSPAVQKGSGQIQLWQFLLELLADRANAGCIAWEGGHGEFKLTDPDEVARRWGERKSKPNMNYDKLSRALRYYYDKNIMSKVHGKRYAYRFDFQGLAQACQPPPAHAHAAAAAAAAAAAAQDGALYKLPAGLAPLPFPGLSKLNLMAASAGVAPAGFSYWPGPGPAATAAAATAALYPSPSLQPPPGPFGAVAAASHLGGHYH
In short: as §1

[11] = target: ETV5 (Homo sapiens, UniProt P41161 1-510); details: protein: recombinant; tags: N-terminal GST; dsDNA, one strand shown
In short: as §1

[12] = target: HSF1 (Homo sapiens, UniProt Q00613 1-529); details: protein: recombinant; tags: N-terminal GST; chain copies: 3; dsDNA, one strand shown
In short: as §1

[13] = target: T8, SPIC (Homo sapiens, UniProt Q8N5J4 1-248); details: protein: recombinant; tags: N-terminal GST; dsDNA, one strand shown
T8 sequence: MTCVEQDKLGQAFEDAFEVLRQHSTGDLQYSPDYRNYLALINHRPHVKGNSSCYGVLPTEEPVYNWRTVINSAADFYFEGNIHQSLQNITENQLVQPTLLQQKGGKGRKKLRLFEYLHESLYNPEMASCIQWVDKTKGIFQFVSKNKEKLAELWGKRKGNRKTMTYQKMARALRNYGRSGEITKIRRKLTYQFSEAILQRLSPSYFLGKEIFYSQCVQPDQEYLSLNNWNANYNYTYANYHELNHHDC
In short: as §1

[14] = target: ELF4 (Homo sapiens, UniProt Q99607 1-663); details: protein: recombinant; tags: N-terminal GST; dsDNA, one strand shown
In short: as §1

[15] = target: T9, ELK4 (Homo sapiens, UniProt P28324-2 1-405); details: protein: recombinant; tags: N-terminal GST; dsDNA, one strand shown
T9 sequence: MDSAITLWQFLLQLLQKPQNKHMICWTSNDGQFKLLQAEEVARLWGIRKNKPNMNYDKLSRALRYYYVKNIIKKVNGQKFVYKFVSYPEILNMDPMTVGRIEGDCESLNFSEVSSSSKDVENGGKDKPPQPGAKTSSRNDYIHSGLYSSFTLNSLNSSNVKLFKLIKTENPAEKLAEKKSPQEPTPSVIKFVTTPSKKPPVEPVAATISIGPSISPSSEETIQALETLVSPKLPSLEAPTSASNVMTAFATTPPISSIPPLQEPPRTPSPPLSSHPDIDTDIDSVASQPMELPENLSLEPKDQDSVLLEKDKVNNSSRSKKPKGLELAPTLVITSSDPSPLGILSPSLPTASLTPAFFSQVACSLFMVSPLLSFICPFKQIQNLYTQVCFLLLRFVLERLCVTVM
In short: as §1

[16] = target: T10, ETV2 (Homo sapiens, UniProt O00321 1-342); details: protein: recombinant; tags: N-terminal GST; dsDNA, one strand shown
T10 sequence: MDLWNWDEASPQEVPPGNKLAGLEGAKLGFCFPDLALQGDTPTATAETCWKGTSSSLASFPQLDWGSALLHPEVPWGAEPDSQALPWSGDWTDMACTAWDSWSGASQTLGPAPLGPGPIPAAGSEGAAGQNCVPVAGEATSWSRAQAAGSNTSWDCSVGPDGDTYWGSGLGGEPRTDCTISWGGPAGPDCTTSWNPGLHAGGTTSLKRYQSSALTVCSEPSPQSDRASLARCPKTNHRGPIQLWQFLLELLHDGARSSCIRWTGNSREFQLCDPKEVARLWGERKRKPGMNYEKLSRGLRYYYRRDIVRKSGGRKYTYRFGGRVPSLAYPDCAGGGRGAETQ
In short: as §1

[17] = target: T11, ELF3 (Homo sapiens, UniProt P78545 1-371); details: protein: recombinant; tags: N-terminal GST; dsDNA, one strand shown
T11 sequence: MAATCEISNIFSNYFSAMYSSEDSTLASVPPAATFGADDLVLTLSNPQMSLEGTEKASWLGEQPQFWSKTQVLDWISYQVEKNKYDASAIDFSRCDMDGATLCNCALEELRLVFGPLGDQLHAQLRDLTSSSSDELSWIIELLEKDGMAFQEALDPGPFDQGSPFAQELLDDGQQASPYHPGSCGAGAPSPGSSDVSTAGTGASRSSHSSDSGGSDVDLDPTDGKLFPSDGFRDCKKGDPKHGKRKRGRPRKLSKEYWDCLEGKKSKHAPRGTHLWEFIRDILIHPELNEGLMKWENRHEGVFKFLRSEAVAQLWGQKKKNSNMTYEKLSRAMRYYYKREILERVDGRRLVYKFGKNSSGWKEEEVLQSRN
In short: as §1

[18] = target: CRX (Homo sapiens, UniProt O43186 1-299); details: protein: recombinant; tags: N-terminal GST; dsDNA, one strand shown
In short: as §1

[19] = target: ETV1 (Homo sapiens, UniProt P50549 1-477); details: protein: recombinant; tags: N-terminal GST; dsDNA, one strand shown
In short: as §1

Chain of SPIB (Q01892 whole entry): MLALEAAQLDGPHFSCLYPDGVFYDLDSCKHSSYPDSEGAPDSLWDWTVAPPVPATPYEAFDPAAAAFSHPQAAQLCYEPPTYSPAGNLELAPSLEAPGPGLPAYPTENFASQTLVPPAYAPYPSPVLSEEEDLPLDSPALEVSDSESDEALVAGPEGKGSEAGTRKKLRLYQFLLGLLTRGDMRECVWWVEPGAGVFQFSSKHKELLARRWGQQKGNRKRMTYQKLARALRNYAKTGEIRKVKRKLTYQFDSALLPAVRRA
Chain of ELF4 (Q99607 whole entry): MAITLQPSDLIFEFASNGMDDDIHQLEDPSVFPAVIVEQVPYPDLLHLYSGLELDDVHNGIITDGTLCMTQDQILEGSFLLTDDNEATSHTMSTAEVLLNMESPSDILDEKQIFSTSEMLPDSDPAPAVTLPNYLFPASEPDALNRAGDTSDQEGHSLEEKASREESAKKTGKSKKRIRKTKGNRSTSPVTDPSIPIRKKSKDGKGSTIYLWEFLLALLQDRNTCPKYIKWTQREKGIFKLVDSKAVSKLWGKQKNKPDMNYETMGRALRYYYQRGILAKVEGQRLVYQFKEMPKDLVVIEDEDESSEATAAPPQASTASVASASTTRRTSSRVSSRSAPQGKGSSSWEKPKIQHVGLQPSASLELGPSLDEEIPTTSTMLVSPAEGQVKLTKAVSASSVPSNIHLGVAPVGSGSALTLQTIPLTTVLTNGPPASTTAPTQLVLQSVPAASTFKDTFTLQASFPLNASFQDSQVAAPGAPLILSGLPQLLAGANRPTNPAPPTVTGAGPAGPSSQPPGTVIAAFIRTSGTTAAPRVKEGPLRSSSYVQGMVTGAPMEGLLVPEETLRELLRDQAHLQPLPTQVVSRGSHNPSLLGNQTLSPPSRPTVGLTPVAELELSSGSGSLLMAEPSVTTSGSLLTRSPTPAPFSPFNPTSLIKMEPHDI
Chain of ELF1 (P32519 whole entry): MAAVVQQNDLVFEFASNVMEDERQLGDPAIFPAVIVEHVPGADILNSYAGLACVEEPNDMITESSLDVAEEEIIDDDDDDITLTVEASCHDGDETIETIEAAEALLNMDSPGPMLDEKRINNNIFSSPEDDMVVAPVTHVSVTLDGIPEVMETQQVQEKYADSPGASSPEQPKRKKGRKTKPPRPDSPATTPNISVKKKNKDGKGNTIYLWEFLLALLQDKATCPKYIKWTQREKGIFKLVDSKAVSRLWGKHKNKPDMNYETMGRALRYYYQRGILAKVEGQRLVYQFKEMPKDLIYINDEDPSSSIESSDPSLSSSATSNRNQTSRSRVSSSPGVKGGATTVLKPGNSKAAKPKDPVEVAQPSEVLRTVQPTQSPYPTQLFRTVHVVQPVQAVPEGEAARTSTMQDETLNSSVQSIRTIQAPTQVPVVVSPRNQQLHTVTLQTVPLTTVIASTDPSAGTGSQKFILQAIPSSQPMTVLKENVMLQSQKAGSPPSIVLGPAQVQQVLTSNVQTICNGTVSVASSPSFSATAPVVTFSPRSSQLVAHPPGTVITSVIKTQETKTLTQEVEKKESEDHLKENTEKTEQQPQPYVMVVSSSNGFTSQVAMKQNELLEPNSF
Chain of CRX (O43186 whole entry): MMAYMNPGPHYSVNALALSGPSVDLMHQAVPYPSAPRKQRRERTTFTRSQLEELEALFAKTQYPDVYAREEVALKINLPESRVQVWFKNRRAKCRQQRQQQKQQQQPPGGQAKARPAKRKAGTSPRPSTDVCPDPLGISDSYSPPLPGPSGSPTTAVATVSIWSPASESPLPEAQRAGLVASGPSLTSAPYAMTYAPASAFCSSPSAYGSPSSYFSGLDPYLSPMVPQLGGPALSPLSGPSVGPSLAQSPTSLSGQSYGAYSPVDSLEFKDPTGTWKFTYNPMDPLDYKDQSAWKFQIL
Chain of ETV5 (P41161 whole entry): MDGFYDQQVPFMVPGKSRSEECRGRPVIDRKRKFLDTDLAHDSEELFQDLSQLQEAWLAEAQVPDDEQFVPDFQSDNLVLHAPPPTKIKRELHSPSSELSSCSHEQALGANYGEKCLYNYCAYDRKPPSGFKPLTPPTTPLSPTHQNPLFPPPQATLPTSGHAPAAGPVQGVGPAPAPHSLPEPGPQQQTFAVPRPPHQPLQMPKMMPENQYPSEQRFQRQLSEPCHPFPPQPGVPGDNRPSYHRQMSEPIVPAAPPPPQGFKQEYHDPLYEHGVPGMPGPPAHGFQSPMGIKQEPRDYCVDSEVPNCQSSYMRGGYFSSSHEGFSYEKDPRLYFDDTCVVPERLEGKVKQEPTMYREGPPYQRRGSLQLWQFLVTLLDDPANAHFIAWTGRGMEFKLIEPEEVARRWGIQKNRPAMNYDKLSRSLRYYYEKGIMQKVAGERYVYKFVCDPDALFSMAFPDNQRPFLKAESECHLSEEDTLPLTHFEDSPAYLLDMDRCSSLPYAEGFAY
Chain of HSF1 (Q00613 whole entry): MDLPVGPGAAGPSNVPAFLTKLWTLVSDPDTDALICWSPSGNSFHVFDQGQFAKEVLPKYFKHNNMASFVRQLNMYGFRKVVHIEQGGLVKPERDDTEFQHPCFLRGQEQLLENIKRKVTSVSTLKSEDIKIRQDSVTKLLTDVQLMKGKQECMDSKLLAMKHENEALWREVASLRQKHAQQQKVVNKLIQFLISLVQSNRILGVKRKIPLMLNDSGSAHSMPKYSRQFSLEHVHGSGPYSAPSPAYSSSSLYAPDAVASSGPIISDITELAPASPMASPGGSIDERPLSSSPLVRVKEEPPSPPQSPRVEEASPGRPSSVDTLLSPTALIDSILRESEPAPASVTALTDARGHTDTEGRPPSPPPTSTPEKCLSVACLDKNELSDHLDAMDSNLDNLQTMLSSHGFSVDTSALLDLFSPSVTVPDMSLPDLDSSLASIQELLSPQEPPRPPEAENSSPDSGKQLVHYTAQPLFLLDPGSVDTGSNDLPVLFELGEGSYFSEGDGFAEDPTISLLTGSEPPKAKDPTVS
Chain of ETV1 (P50549 whole entry): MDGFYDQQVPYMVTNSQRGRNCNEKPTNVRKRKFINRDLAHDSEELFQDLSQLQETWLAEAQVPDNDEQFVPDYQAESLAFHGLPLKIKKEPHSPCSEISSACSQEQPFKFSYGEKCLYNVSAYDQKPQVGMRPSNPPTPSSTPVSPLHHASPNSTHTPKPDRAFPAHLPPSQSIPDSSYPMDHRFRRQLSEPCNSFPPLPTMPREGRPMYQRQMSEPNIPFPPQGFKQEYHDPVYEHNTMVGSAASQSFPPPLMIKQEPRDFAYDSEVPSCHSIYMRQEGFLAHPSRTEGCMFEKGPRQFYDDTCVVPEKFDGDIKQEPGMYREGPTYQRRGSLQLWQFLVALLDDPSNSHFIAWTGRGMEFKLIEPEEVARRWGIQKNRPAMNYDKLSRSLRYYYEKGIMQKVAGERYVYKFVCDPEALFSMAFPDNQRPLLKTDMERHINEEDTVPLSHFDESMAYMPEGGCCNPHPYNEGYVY

Q: What does the source list for CCTTGA?
A: binding signal [1]: 1.26 fold enrichment (6-mer frequency, TF over GST control); binding signal [2]: 1.26 fold enrichment (6-mer frequency, TF over GST control); binding signal [3]: 1.24 fold enrichment (6-mer frequency, TF over GST control); binding signal [4]: 1.27 fold enrichment (6-mer frequency, TF over GST control); binding signal [5]: 1.25 fold enrichment (6-mer frequency, TF over GST control); binding signal [6]: 1.23 fold enrichment (6-mer frequency, TF over GST control); binding signal [7]: 1.17 fold enrichment (6-mer frequency, TF over GST control); binding signal [8]: 1.24 fold enrichment (6-mer frequency, TF over GST control); binding signal [9]: 1.4 fold enrichment (6-mer frequency, TF over GST control); binding signal [10]: 1.19 fold enrichment (6-mer frequency, TF over GST control); binding signal [11]: 1.25 fold enrichment (6-mer frequency, TF over GST control); binding signal [12]: 1.07 fold enrichment (6-mer frequency, TF over GST control); binding signal [13]: 1.27 fold enrichment (6-mer frequency, TF over GST control); binding signal [14]: 1.22 fold enrichment (6-mer frequency, TF over GST control); binding signal [15]: 1.22 fold enrichment (6-mer frequency, TF over GST control); binding signal [16]: 1.11 fold enrichment (6-mer frequency, TF over GST control); binding signal [17]: 1.26 fold enrichment (6-mer frequency, TF over GST control); binding signal [18]: 1.16 fold enrichment (6-mer frequency, TF over GST control); binding signal [19]: 1.17 fold enrichment (6-mer frequency, TF over GST control)
